Only some compounds are listed: those with a hit (about 2.3% of all), similar ones and a draw of the others.
CHRM1 antagonist = human M1 muscarinic receptor antagonists, primary screen, CHO-K1 cells, Fluo-8 calcium fluorescence, 1536-well. 360,000 tested, 1.3% active. inhibition, % at 3 µM. CHO-K1 hM1, ACh EC80 antagonist;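 active = percent inhibition above its own plate's cutoff, namely the mean of that plate's compound wells plus 3 SD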;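 also: peak over basal fluorescence ratio during 140 s after agonist addition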
Target sequence (P11229 whole entry, looked up): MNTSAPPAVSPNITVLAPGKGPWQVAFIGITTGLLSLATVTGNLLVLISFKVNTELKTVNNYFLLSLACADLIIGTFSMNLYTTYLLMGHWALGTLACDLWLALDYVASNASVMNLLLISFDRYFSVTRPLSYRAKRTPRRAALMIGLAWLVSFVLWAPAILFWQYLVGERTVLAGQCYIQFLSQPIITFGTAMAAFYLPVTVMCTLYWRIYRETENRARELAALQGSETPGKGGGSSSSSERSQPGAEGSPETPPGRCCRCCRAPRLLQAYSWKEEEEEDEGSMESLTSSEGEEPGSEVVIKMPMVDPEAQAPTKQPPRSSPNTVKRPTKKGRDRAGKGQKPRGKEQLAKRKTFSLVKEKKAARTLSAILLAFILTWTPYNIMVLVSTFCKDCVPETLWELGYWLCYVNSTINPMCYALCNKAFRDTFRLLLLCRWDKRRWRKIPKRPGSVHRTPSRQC
M1 PAM parental = nonselective calcium activators in parental CHO-K1 cells, primary screen, counter-screen for M1 PAM project, cell-based, Fluo-8 calcium fluorescence, full deck, 1536-well; 360,000 tested, 0.02% active; ATP EC20; 0% at ATP EC20, 100% at ATP max; AID 602247, 2012; activation, % at 3 µM;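 active = activation above the run cutoff, the mean activation of all test compounds plus 3 SD, cut at about 40% in these data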;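 also: peak over basal fluorescence ratio in a 140 s read after ATP addition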
CHO-K1 Ca antag = nonselective inhibitor or artifact in parental CHO-K1 cells | ATP-induced calcium, Fluo-8 fluorescence | inhibition, % at 3 µM | 360,000 tested, 0.6% active | AID 602250;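 active = inhibition above a per-plate cutoff, the plate's mean sample inhibition plus 3 SD, cut at about 24% in these data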
M1 ag parental = counter-screen for M1 agonists: effect in parental CHO-K1 cells; activation, % at 3 µM; 360,000 tested, 0.48% active; Fluo-8 calcium fluorescence; scaled to maximal ATP response, vehicle zero; in the data active = activation above about 15%;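 also: untransfected CHO-K1 host cells lacking M1 receptor as counterscreen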
CHRM1 agonist = human M1 muscarinic receptor agonists, primary screen, Fluo-8 calcium fluorescence, CHO-K1 cells, HTS; Muscarinic acetylcholine receptor M1 (Homo sapiens), P11229; CHO-K1 hM1, agonist mode; 0% DMSO, 100% acetylcholine EC100; activation, % at 3 µM; 360,000 tested, 0.33% active; AID 588814, 2011;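 active = activation above the run's mean compound activation plus 3 SD, cut at about 16% in these data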;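 also: peak over basal fluorescence ratio within a 140 s kinetic read after compound addition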
M1 PAM = human M1 muscarinic receptor positive allosteric modulators, primary screen, CHO-K1 cells, Fluo-8 calcium fluorescence, 1536-well; Muscarinic acetylcholine receptor M1 (Homo sapiens), P11229; CHO-K1 hM1, ACh EC20; 0% = ACh EC20, 100% = maximal ACh; activation, % at 3 µM; 360,000 tested, 0.088% active; AID 588819, 2011; in the data active = activation above about 19%, passing the limit was not always enough
Numbers stand for hits.

Screening O=C(NCCN1CCOCC1)c1ccc2c(c1)N(Cc1ccc(Cl)cc1)C(=O)CS2 returned CHRM1 antagonist 28, M1 PAM parental inactive, CHO-K1 Ca antag inactive, M1 ag parental inactive, CHRM1 agonist inactive and M1 PAM inactive.
For Cc1sc2ncnc(NCC(c3ccco3)N3CCCC3)c2c1C (centres undefined) the results were CHRM1 antagonist 90.9, M1 PAM parental inactive, CHO-K1 Ca antag inactive, M1 ag parental inactive, CHRM1 agonist inactive and M1 PAM inactive.
For Cc1nn2c(N)c(-c3ccccc3)cnc2c1-c1ccccc1 the results were CHRM1 antagonist inactive, M1 PAM parental inactive, CHO-K1 Ca antag inactive, M1 ag parental inactive, CHRM1 agonist inactive and M1 PAM inactive.
Screening Cc1cc[n+](C(C)C(=O)c2ccc(-c3ccccc3)cc2)cc1 (centres undefined) returned CHRM1 antagonist 58, M1 PAM parental inactive, CHO-K1 Ca antag inactive, M1 ag parental inactive, CHRM1 agonist inactive and M1 PAM inactive.
For O=[N+]([O-])c1cc2c(c([N+](=O)[O-])c1)Nc1ccccc1O2 the results were CHRM1 antagonist inactive, M1 PAM parental inactive, CHO-K1 Ca antag inactive, M1 ag parental 17, CHRM1 agonist inactive and M1 PAM inactive.
For CC1CCCCC12NC(=O)N(CC(=O)OCC(=O)Nc1ccc(F)cc1[N+](=O)[O-])C2=O (centres undefined) the results were CHRM1 antagonist 29, M1 PAM parental inactive, CHO-K1 Ca antag inactive, M1 ag parental inactive, CHRM1 agonist inactive and M1 PAM inactive.
For Cc1ccc(CC(=O)N2CCN(c3cccc(C(F)(F)F)c3)CC2)cc1 the results were CHRM1 antagonist 32.0, M1 PAM parental inactive, CHO-K1 Ca antag inactive, M1 ag parental inactive, CHRM1 agonist inactive and M1 PAM inactive.
CCn1c(=O)c(C(=O)Nc2nc3ccccc3[nH]2)c(O)c2ccccc21 was read as CHRM1 antagonist 51, M1 PAM parental inactive, CHO-K1 Ca antag inactive, M1 ag parental inactive, CHRM1 agonist inactive and M1 PAM inactive.
O=C(Nc1cccc(Cl)c1)OCCOCCOC(=O)Nc1cccc(Cl)c1 was read as CHRM1 antagonist inactive, M1 PAM parental inactive, CHO-K1 Ca antag inactive, M1 ag parental inactive, CHRM1 agonist inactive and M1 PAM inactive.
COCCNC(=O)CSc1nc(N)c(NC(=O)c2ccccc2F)c(=O)[nH]1 was read as CHRM1 antagonist inactive, M1 PAM parental inactive, CHO-K1 Ca antag 24.3, M1 ag parental inactive, CHRM1 agonist inactive and M1 PAM inactive.
`CSc1cccc(NC(=S)N(CCCN2CCCC2)Cc2cccs2)c1` gave CHRM1 antagonist 36, M1 PAM parental inactive, CHO-K1 Ca antag inactive, M1 ag parental inactive, CHRM1 agonist inactive and M1 PAM inactive.
Screening Cc1[nH]c(=O)sc1C(=O)NCc1ccc([N+](=O)[O-])cc1 returned CHRM1 antagonist inactive, M1 PAM parental inactive, CHO-K1 Ca antag 35, M1 ag parental inactive, CHRM1 agonist inactive and M1 PAM inactive.
Screening Cc1ccc(S(=O)(=O)N2CCN(C(=O)COC(=O)Cc3cccc(C(F)(F)F)c3)CC2)c(C)c1 returned CHRM1 antagonist inactive, M1 PAM parental inactive, CHO-K1 Ca antag inactive, M1 ag parental inactive, CHRM1 agonist inactive and M1 PAM inactive.
Screening CCOC(=O)C1=C(SCC)c2cc3c(n2C1=O)CCCC3 returned CHRM1 antagonist inactive, M1 PAM parental inactive, CHO-K1 Ca antag inactive, M1 ag parental inactive, CHRM1 agonist inactive and M1 PAM inactive.
Screening CC(=O)NCc1nc2ccccc2n1Cc1ccccc1F returned CHRM1 antagonist inactive, M1 PAM parental inactive, CHO-K1 Ca antag 23.8, M1 ag parental inactive, CHRM1 agonist inactive and M1 PAM inactive.
For CC(=O)Nc1cccc2c1C(=O)N(c1cccc(C)c1)C2=O the results were CHRM1 antagonist inactive, M1 PAM parental inactive, CHO-K1 Ca antag inactive, M1 ag parental inactive, CHRM1 agonist inactive and M1 PAM inactive.
Screening O=C(COc1ccccc1Cl)NC(=O)NC1CCCC1 returned CHRM1 antagonist 34.2, M1 PAM parental inactive, CHO-K1 Ca antag inactive, M1 ag parental inactive, CHRM1 agonist inactive and M1 PAM inactive.
CC#CC(=O)N1CCCC(Cc2cccc(OC)c2)(C(=O)OCC)C1 (centres undefined) was read as CHRM1 antagonist inactive, M1 PAM parental inactive, CHO-K1 Ca antag inactive, M1 ag parental inactive, CHRM1 agonist inactive and M1 PAM inactive.
CC(C)(C)C(=O)OCc1ccc(C2=CC(=O)CC(C)(C)C2=O)cc1 was read as CHRM1 antagonist inactive, M1 PAM parental inactive, CHO-K1 Ca antag inactive, M1 ag parental inactive, CHRM1 agonist inactive and M1 PAM inactive.
For CCCNC(=O)c1cc(C2CCCN(C(=O)c3cc(F)ccc3C)C2)on1 (centres undefined) the results were CHRM1 antagonist inactive, M1 PAM parental inactive, CHO-K1 Ca antag inactive, M1 ag parental inactive, CHRM1 agonist inactive and M1 PAM inactive.
Screening COc1ccc(C2c3[nH]c4ccccc4c3CCN2C(=O)c2ccccc2C(C)=O)c(F)c1 (centres undefined) returned CHRM1 antagonist inactive, M1 PAM parental inactive, CHO-K1 Ca antag inactive, M1 ag parental inactive, CHRM1 agonist inactive and M1 PAM inactive.
For Cc1cc(C)c(CN2CCN(C(=O)Cn3cnc4c(OCc5ccccc5)ncnc43)CC2)c(C)c1 the results were CHRM1 antagonist inactive, M1 PAM parental inactive, CHO-K1 Ca antag inactive, M1 ag parental inactive, CHRM1 agonist inactive and M1 PAM inactive.
Screening CCn1c(=O)n(CC(=O)Nc2ccc(F)cc2)c(=O)c2ccccc21 returned CHRM1 antagonist inactive, M1 PAM parental inactive, CHO-K1 Ca antag 29.1, M1 ag parental inactive, CHRM1 agonist inactive and M1 PAM inactive.
Cc1[nH]c2ccccc2c1C(=O)CN1C(=O)NC2(CC(C)CC(C)(C)C2)C1=O (centres undefined) was read as CHRM1 antagonist inactive, M1 PAM parental inactive, CHO-K1 Ca antag inactive, M1 ag parental 35, CHRM1 agonist inactive and M1 PAM inactive.
For O=C(CCNC(=O)c1ccc(Cl)cc1)Nc1ncccc1O the results were CHRM1 antagonist inactive, M1 PAM parental inactive, CHO-K1 Ca antag inactive, M1 ag parental inactive, CHRM1 agonist inactive and M1 PAM inactive.
COc1ccc(/C=C/C(=O)OCC(=O)NC2CCCC(C)C2C)cc1S(=O)(=O)N1CCOCC1 (centres undefined) was read as CHRM1 antagonist inactive, M1 PAM parental inactive, CHO-K1 Ca antag inactive, M1 ag parental inactive, CHRM1 agonist inactive and M1 PAM inactive.
`FC(F)(F)c1nnc(Nc2ccc(Cl)cc2)s1` gave CHRM1 antagonist inactive, M1 PAM parental inactive, CHO-K1 Ca antag inactive, M1 ag parental inactive, CHRM1 agonist inactive and M1 PAM inactive.
CCC(C)C(NS(=O)(=O)c1ccc(C)cc1)C(=O)N1CCOCCOCCOCC1 (centres undefined) was read as CHRM1 antagonist inactive, M1 PAM parental inactive, CHO-K1 Ca antag inactive, M1 ag parental inactive, CHRM1 agonist inactive and M1 PAM inactive.

High-throughput results deposited in PubChem by The Scripps Research Institute Molecular Screening Center.
